# Screens deposited in PubChem by Sanford-Burnham Center for Chemical Genomics.
# An excerpt weighted towards active compounds, which were near 6.3% of everything screened.
# tim23-1 inh: growth inhibitors of tim23-1 mutant yeast, primary screen, luminescence, uHTS; S. cerevisiae tim23-1 growth, BacTiter-Glo luminescence, 24 h; inhibition, % at 20 µM; hit rate 1.3% among 330,000; AID 463212, 2010;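 active means growth inhibition of the mutant yeast at or above 50%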;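 further: temperature-sensitive mutant grown at 25 °C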
# TIM10 inh: growth inhibitors of isogenic TIM10 control yeast, primary screen, counter-screen for tim10-1 yeast inhibitor project, luminescence, uHTS. S. cerevisiae TIM10 strain growth, BacTiter-Glo luminescence, 24 h. hit rate 1.4% among 330,000. AID 463195, 2010. inhibition, % at 10 µM;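 active means inhibition of 40% or more at the single tested concentration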;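 further: wild-type TIM10 isogenic control strain grown at permissive 25 °C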
# tim10-1 inh: growth inhibitors of tim10-1 mutant yeast, primary screen, luminescence, uHTS | S. cerevisiae tim10-1 ts strain growth, BacTiter-Glo, 24 h | inhibition, % at 20 µM | hit rate 2.2% among 330,000 | AID 463190, 2010;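 active means inhibition of at least 40%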;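 further: mutant grown at 25 °C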
# Mdm2 MdmX PPI: inhibitors of human Mdm2-MdmX association, primary screen, cell-based, luminescence, split luciferase, SaOS-2, uHTS | Protein Mdm4 (Homo sapiens) + E3 ubiquitin-protein ligase Mdm2 (Homo sapiens), … | SaOS-2 split-luciferase Mdm2/MdmX complementation | inhibition, % at 8 µM | hit rate 3% among 330,000 | AID 485346, 2010;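 active means inhibition of at least 50% at 8 µM in the primary screen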
# Target sequence (O15151 whole entry, looked up): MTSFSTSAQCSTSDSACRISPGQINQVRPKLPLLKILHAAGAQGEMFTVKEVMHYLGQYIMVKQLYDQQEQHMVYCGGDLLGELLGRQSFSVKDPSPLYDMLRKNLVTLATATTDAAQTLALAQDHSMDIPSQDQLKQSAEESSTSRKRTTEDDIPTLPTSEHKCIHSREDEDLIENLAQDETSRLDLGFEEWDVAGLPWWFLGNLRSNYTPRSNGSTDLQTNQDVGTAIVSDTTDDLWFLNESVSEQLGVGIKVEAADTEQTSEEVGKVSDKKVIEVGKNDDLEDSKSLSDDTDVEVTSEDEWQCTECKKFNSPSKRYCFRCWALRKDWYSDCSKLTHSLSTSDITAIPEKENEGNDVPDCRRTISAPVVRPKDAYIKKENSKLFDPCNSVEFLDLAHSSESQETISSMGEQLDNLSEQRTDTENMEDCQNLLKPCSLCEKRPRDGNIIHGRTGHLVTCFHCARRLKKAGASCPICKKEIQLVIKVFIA
# Target sequence (Q00987 whole entry, looked up): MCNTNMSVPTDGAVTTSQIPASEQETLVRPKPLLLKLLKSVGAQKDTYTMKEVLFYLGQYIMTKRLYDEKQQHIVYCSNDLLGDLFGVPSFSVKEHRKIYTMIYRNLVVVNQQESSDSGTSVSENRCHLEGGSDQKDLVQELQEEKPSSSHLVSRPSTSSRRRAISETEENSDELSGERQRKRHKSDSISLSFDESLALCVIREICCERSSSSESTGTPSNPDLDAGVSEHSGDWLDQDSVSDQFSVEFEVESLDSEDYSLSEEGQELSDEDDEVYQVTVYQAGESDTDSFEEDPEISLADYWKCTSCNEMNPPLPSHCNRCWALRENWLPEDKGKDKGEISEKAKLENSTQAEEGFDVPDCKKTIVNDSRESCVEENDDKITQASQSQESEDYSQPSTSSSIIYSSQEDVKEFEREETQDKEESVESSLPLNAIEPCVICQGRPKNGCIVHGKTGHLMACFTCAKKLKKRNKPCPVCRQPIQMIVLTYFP
# MPTP inh: mitochondrial permeability transition pore inhibitors, primary screen, biochemical, isolated mouse mitochondria, absorbance. Ca2+ swelling absorbance, 30 min. inhibition, % at 10 µM. hit rate 1.4% among 360,000. AID 602449, 2012;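 active means inhibition of 50% or more, scaled per plate between neutral and stimulator controls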
# tim10-1 conf: growth inhibitors of tim10-1 mutant yeast, confirmation, single concentration, luminescence, S. cerevisiae. shares compounds with tim10-1 inh. hit rate 56% among 7,400. AID 463213, 2010. inhibition, % at 20 µM. S. cerevisiae tim10-1 ts strain growth, BacTiter-Glo, 24 h;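 active means inhibition of yeast growth at or above a set limit in either of two repeat tests at 20 µM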;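 further: tim10-1 mutant grown at permissive 25 °C to find synthetic lethal compounds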
# TIM10 conf: growth inhibitors of wild-type TIM10 yeast, confirmation, counter-screen for tim10-1 synthetic lethality project, single concentration, luminescence, S. cerevisiae; inhibition, % at 10 µM; hit rate 63% among 4,600; S. cerevisiae tim10 strain growth, BacTiter-Glo luminescence, 24 h; shares compounds with TIM10 inh;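 active means inhibition of yeast growth at or above a set limit in either of two replicates at 10 µM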; further: this counterscreen used the strain with wild-type TIM10
# tim23-1 conf: tim23-1 mutant yeast growth inhibitors, confirmation, luminescence, single concentration; inhibition, % at 20 µM; AID 463218, 2010; shares compounds with tim23-1 inh; S. cerevisiae tim23-1 growth, BacTiter-Glo luminescence, 24 h; hit rate 83% among 4,400;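 active means inhibition above about 39% in either of two replicate wells at 20 µM, limit read from the data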;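 further: temperature-sensitive tim23-1 mutant grown at 25 °C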
# Mdm2-MdmX conf: Mdm2-MdmX complex disruptors, retested hits, confirmation, luminescence, single concentration. hit rate 55% among 10,000. inhibition, % at 8 µM. Mdm2-MdmX binding, luminescent assay. shares compounds with Mdm2 MdmX PPI; in the data active means inhibition above about 40%
# Full FLuc ctr: full-length luciferase signal inhibition, confirmation, counter-screen for Mdm2/MdmX interaction inhibitor project, cell-based, single concentration, SaOS-2 | SaOS-2 full-length luciferase counterscreen, luminescence | inhibition, % at 8 µM | shares compounds with Mdm2 MdmX PPI | hit rate 77% among 6,200;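 active means mean inhibition at 8 µM reaching about 37%, which flags the compound as non-specific, limit read from the data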;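 further: p53-null SaOS-2 cells with luciferase driven by a doxycycline-inducible promoter; compound on cells about two nights before reading with doxycycline added after day one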
# Numbers stand for hits; n = inactive; x = no result given.
SMILES,tim23-1 inh,TIM10 inh,tim10-1 inh,Mdm2 MdmX PPI,MPTP inh,tim10-1 conf,tim23-1 conf,Mdm2-MdmX conf,Full FLuc ctr,others
COc1cccc(C(=O)Nc2cc3c(cc2N2CCOCC2)n(C)c(=O)n3C)c1,n,n,n,n,n,x,x,x,x,
Nc1c(C(=O)Nc2ccccc2)c2nc3ccccc3nc2n1CCCN1CCOCC1,n,n,64,67,n,44,x,n,x,
COC1=CC(=O)OC(c2cccc(Cl)c2)C1 (stereo unspecified),x,x,x,x,n,x,x,x,x,
CCOc1cccc2sc(N(CCCN(C)C)C(=O)Cc3ccccc3)nc12,n,n,n,n,n,x,x,x,x,
O=C1c2ccccc2-c2n[nH]c3cccc1c23,67.5,n,59.1,53.4,n,n,66.8,n,x,
Cc1ccc(S(=O)(=O)NC(=O)C2(C)CCN2C(=O)Cc2cc(F)ccc2F)nc1 (stereo unspecified),x,x,x,x,n,x,x,x,x,
Cc1ccc(C(NC(=O)C2CCN(CCOc3ccccc3)CC2)c2ccccn2)cc1 (stereo unspecified),x,x,x,x,n,x,x,x,x,
COC(=O)c1cccc2c1-c1ccccc1/C2=N/O,65,n,59,84,n,38,56,76,37,
O=S1(=O)CC(N2CCCC2)CN1Cc1cn(Cc2cccc(C(F)(F)F)c2)nn1 (stereo unspecified),x,x,x,x,n,x,x,x,x,
O=S(=O)(c1ccccc1)n1cc(-c2cccc3nccn23)c2ccccc21,x,x,x,x,n,x,x,x,x,
C=C1CCC[C@]2(C)C[C@H]3OC(=O)C(CN[C@@H](C)c4ccccc4)[C@H]3CC12 (stereo partly specified),x,x,x,x,n,x,x,x,x,
N/C(=N\OC(=O)c1cc([N+](=O)[O-])ccc1Cl)c1cccnc1,n,n,n,n,n,x,x,x,x,
CCC1CSC(Nc2ccc(C(=O)/C=C/c3ccc(Br)cc3)cc2)=N1 (stereo unspecified),54,50,45,59,n,51,55,n,x,TIM10 conf=48
C=CCn1c(N)c(C(=O)Nc2cccc(C)c2)c2nc3ccccc3nc21,n,n,61,67,n,49,x,n,x,
N/C(=C\C(=O)c1cc(Cl)ccc1O)C(Cl)(Cl)Cl,73.4,42.4,40.1,94.7,n,47.9,n,56.8,54.4,TIM10 conf=n
O=C(NC1CCCC1)C(c1ccco1)N1CCC(O)(c2ccc(Cl)cc2)CC1 (stereo unspecified),x,x,x,x,n,x,x,x,x,
COc1ccc(-c2cn(-c3ccc(OC)cc3)c3[n+]2-c2ccccc2CC3)cc1,n,n,53,57,n,40,x,n,x,
C=CCc1cccc(/C=N/NC(=O)c2ccccc2OC)c1O,n,57,49,66,n,31,x,70,47,TIM10 conf=38
C[C@H]1CN([C@@H](C)CO)C(=O)CCCn2cc(nn2)CO[C@@H]1CN(C)C(=O)Cc1ccccc1,x,x,x,x,n,x,x,x,x,
O=[N+]([O-])c1ccc(Sc2cccc3cccnc23)c([N+](=O)[O-])c1,n,n,56,93,n,57,x,86,57,
COC(=O)c1cccc(CN2C(=O)C(C)Oc3ccc(C)cc32)c1 (stereo unspecified),x,x,x,x,n,x,x,x,x,
CCCCn1c(CCC)nc([N+](=O)[O-])c1Sc1ccc(Cl)cn1,n,49.0,43.9,62.7,n,40.0,x,n,x,TIM10 conf=42.1
N/C(Cc1ccccc1)=N\OC(=O)c1cccc2ccccc12,68.1,85.2,76.7,98.2,n,57.2,49.6,67.2,56.7,TIM10 conf=90.9
CNc1c(N)c(=O)oc2ccccc12,n,n,n,n,n,x,x,x,x,
CN(C)c1ccc(/C=C/c2nc3ccccc3s2)cc1,n,n,46.5,64.1,n,55.5,x,n,x,
SMILES,tim23-1 inh,TIM10 inh,tim10-1 inh,Mdm2 MdmX PPI,MPTP inh,tim10-1 conf,tim23-1 conf,Mdm2-MdmX conf,Full FLuc ctr,others
COc1ccc(-c2cc(C(=O)NCc3cccc(Cl)c3)[nH]n2)c(C)c1,x,x,x,x,n,x,x,x,x,
Nc1nc(-c2ccccc2)cc(-c2ccccc2O)n1,n,n,43.0,80.3,n,n,x,n,x,
COc1ccc(CS(=O)(=O)/C(Cl)=C(/Cl)C(=O)Nc2ccc(OC)nc2)cc1,72.0,52.3,72.7,93.9,n,65.9,76.1,97.3,50.8,TIM10 conf=58.4
C=C(C(=O)c1ccccc1)C(C)CC(=O)c1ccccc1 (stereo unspecified),55,49,44,64,n,60,48,61,n,TIM10 conf=56
C=C1C(=O)C=C2CN(C(=O)c3ccccc3)[C@@](Cc3ccc(F)cc3)(C(=O)OC)[C@@H]12,n,47.9,61.1,100.3,n,52.5,x,99.8,n,TIM10 conf=51.5
COc1ccc(-n2nc(C(=O)Nc3ccc(OC)c(OC)c3)c3c4ccccc4n(C)c3c2=O)cc1,n,n,41.1,75.6,n,n,x,n,x,
Cc1ccc(NC2=Nc3ccccc3N3C2=Nc2c(c(C)nn2-c2ccccc2)C3c2ccc(O)c(O)c2)cc1 (stereo unspecified),x,x,x,x,n,x,x,x,x,
O=[N+]([O-])c1ccc(S(=O)(=O)c2cccc(C(F)(F)F)c2)nc1,n,75.5,74.5,95.5,n,73.7,x,100.0,n,TIM10 conf=65.7
CCOC(=O)C1CCCN(C(=O)c2oc3ccccc3c2C)CC1 (stereo unspecified),x,x,x,x,n,x,x,x,x,
CCOc1ccc2nc(N(CCN(C)C)C(=O)c3cc4ccccc4cc3OC)sc2c1,n,n,n,n,n,x,x,x,x,
CC(C)(C)c1nn(-c2ccccc2)c2[nH]c(=O)c(CNCc3ccc4c(c3)OCO4)cc12,n,n,44.0,91.7,n,32.0,x,80.5,63.5,
COc1ccc(C2C(=O)c3ccccc3C2=O)c(OC)c1,n,n,n,n,n,x,x,x,x,
COc1ccccc1NC(=O)c1cc2c(CO)cnc(C)c2oc1=Nc1ccccc1,n,n,n,n,n,x,x,x,x,
COc1cc(C(=O)O/N=C(\N)c2ccc([N+](=O)[O-])cc2)cc(OC)c1OC,n,n,59,75,n,47,x,n,95,
CC(=O)N(c1ccccc1)C(C(=O)c1ccccc1)c1ccccc1 (stereo unspecified),x,x,x,x,n,x,x,x,x,
